The panel holds about 83,000 compounds, 20% with a hit somewhere; the sample as a whole holds those more often.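 Assay: single dose, 48 h. Readout: percent growth (0 = no net growth; negative = cell death). Active: <10.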 Unmarked numbers belong to inactive results. The source made the active and inactive calls.

Assay in all cases: NCI-60 one-dose screen, 48 h (100 = growth as untreated, 0 = no growth, -100 = all killed)
Common to all, as to settings: 10 µM unless noted

In assay [1] the test system is SK-MEL-2 melanoma.
The subject of assay [2] is EKVX NSCLC.
Assay [3] has as its system SN12C renal.
The subject of assay [4] is UO-31 renal.
Assay [5] has as its system TK-10 renal.
Assay [6] deals with ACHN renal.
The test system of assay [7] is CAKI-1 renal.
In assay [8] the test system is A498 renal.
Assay [9] has as its system CCRF-CEM leukemia.
Assay [10] concerns MOLT-4 leukemia.
Assay [11] relates to RPMI-8226 leukemia.
The subject of assay [12] is OVCAR-8 ovarian.
Assay [13] has as its system OVCAR-5 ovarian.
Assay [14] relates to OVCAR-4 ovarian.
For assay [15], the system named is SK-OV-3 ovarian.
The test system of assay [16] is IGROV1 ovarian.
The test system of assay [17] is OVCAR-3 ovarian.
Assay [18] deals with HS 578T breast.
Assay [19] concerns NCI/ADR-RES ovarian.

Take `CN(C)CCOc1ccc(-c2nc3ccc(-c4nc5ccc(N6CCN(C)CC6)cc5[nH]4)cc3[nH]2)cc1`: the growth was 25.7% in assay [1]; 83.6% in [2]; 63.5% in assay [3]; 103% in assay [4]; 90.7% in assay [5]; 111% in [6]. Further, the growth is 89.6% in assay [7]; 35.3% in [8]; 85.4% in [9]; 92% in assay [10]; 35.5% in [11]; 63.6% in assay [12]. Besides, the growth in assay [13] was 83%; in assay [14] it was 68%; in assay [15], 69.5%; in [16] it was 90%; in assay [17] it was 94.9%; in [18], 76.4%. Besides, the growth in [19] is 108%.
Regarding `COc1ccc(-c2cc(C(=O)N=Nc3c(O)[nH]c4ccccc34)no2)cc1`, the growth in assay [1] was 97.9%; in assay [2], 97.4%; in [3], 94.9%; in assay [4] it was 81.5%; in [5] it was 118%; in assay [6] it was 107%. The growth in assay [7] was 86%; in assay [8], 84.6%; in assay [9], 101%; in assay [10] it was 106%; in [11], 96.9%; in assay [12] it was 103%. In addition, the growth in assay [13] was 97.7%; in [14], 105%; in assay [15], 103%; in assay [16], 102%; in [17], 108%; in assay [18] it was 95.3%. Further, the growth in [19] was 102%.
As to `Cc1nn(-c2ccccc2)c2nc(C)n(-c3ccc(Br)cc3)c(=O)c12`, the growth in assay [1] was 26.6%; in assay [2] it was 32.1%; in [3], 48.6%; in [4] it was 34.1%; in assay [5], 53.1%; in [6] it was 44.8%. Besides, the growth in [7] is 26.9%; in [8], -30.4% (active); in assay [9], 13.6%; in [10], 19.8%; in assay [11], 9.81% (active); in assay [12] it was 25.9%. In addition, the growth in assay [13] was 36.3%; in [14], 40.1%; in [15] it was 41.7%; in assay [16] it was 30.6%; in assay [17], -31.7% (active); in assay [18], 15%. Further, the growth in assay [19] was 3.19% (active).
For `Cc1nc2nc(N)nc(N)c2nc1C`, the growth in [1] was 86.5%; in assay [2], 97.9%; in assay [3], 93.1%; in [4] it was 78.6%; in assay [5] it was 95.4%; in [6], 96.3%. Also, the growth in [7] is 92.3%; in assay [8], 100%; in assay [9] it was 98.5%; in [10], 118%; in assay [11], 100%; in assay [12], 96.2%. Besides, the growth is 93.6% in assay [13]; 96.4% in [14]; 103% in [15]; 108% in assay [16]; 98% in [17]; 99.6% in assay [18]. In addition, in assay [19], the growth was 102%.
As to `CCOC(=O)C12CCCC1=CC(=O)CC2` (stereo unspecified), the growth was 89.9% in [1]; 111% in assay [2]; 110% in assay [3]; 85.3% in assay [4]; 128% in assay [5]; 106% in [6]. Besides, the growth was 103% in [7]; 110% in assay [8]; 95.7% in assay [9]; 94.6% in assay [10]; 98.5% in [11]; 96.5% in [12]. Also, the growth is 96.3% in [13]; 112% in assay [14]; 102% in assay [15]; 103% in assay [16]; 116% in assay [17]; 98.2% in assay [18]. In addition, in assay [19], the growth was 104%.
Regarding `O=C(/C=C/c1cc2ccccc2[nH]c1=O)/C=C/c1cc2ccccc2[nH]c1=O`, the growth in assay [1] is 54%; in assay [2], 47.3%; in [3] it was 23.8%; in assay [4] it was -83.8% (active); in assay [5], -14.8% (active); in assay [6], -11.2% (active). Moreover, the growth was 31.9% in [7]; 30.4% in assay [8]; 17.8% in assay [9]; 31.6% in [10]; -16.8% (active) in assay [11]; 4.07% (active) in assay [12]. The growth in assay [13] was 15.6%; in assay [14], 38.3%; in assay [15], 8.82% (active); in assay [16] it was -23.6% (active); in [17], -58% (active); in [18], 19.9%. The growth in [19] was 57.2%.
As to `Oc1cccc(Nc2nccc(-c3ccc4ccccc4c3)n2)c1`, the growth is 14.5% in assay [1]; 50.5% in [2]; 33.8% in assay [3]; 34% in assay [4]; 62% in assay [5]; 37.6% in [6]. Further, the growth is 24% in [7]; 71.2% in assay [8]; 6.6% (active) in assay [9]; 23.5% in [10]; 9.15% (active) in [11]; 29.4% in assay [12]. Besides, the growth in assay [13] was 58.4%; in [14] it was 86.5%; in assay [15] it was 27.2%; in assay [16], 41.7%; in [17] it was 14.7%; in [18] it was 13%. The growth in [19] is 19.9%.
As for `COc1ccc(-c2cc(NC(=O)Nc3ccc(O)cc3)no2)cc1`, the growth in assay [1] is 102%; in [2], 77.2%; in [3], 74.8%; in assay [4], 41.9%; in assay [5], 96.9%; in assay [6], 55.4%. In addition, the growth in assay [7] was 31.2%; in assay [8] it was 30.9%; in assay [9], 31%; in [10], 19.2%; in [11] it was 82.1%; in assay [12], 90.1%. Besides, the growth in assay [13] was 82.9%; in assay [14], 76.7%; in assay [15], 111%; in assay [16], 68.2%; in assay [17], 87.4%; in [18] it was 89.3%. The growth in assay [19] was 67.8%.
For the compound `O=C(/C=C/c1ccc(Cl)cc1)c1ccc(O)c(CN2CCN(c3cc4c(cc3F)c(=O)c(C(=O)O)cn4C3CC3)CC2)c1`, the growth was 68.6% in [1]; 62.4% in assay [2]; 26.8% in assay [3]; 33.4% in [4]; 73.8% in [5]; 32.5% in assay [6]. For the same compound, the growth in assay [7] is 45.5%; in [8], 39.9%; in [9] it was 43.9%; in assay [10] it was 66%; in [11] it was 16.5%; in assay [12] it was 27.4%. The growth in [13] is 77.5%; in assay [14] it was 89.2%; in assay [15], 73.8%; in assay [16] it was 51.6%; in assay [18] it was 47%; in assay [19] it was 65.7%.
Turning to `Oc1ccc(Nc2nccc(-c3ccc4ccccc4c3)n2)cc1`, the growth was 9.62% (active) in assay [1]; 58.1% in assay [2]; 32.4% in [3]; 29% in assay [4]; 49.4% in assay [5]; 42.8% in assay [6]. Moreover, the growth in assay [7] was 27.2%; in assay [8], 21.8%; in [9], 9.76% (active); in assay [10], 14.8%; in [11], 18.3%; in [12], 31.6%. Moreover, the growth in assay [13] is 66.9%; in assay [14] it was 65.5%; in [15], 57.4%; in assay [16], 36.3%; in assay [18], 42.8%.
For `CN(C)c1ccc(C2Nc3ccccc3-n3cccc32)cc1` (stereo unspecified), the growth is 118% in assay [1]; 87.8% in assay [2]; 89.5% in assay [3]; 64.2% in [4]; 55.7% in assay [5]; 86.6% in assay [6]. In addition, the growth in [7] was 83.3%; in [8], 113%; in assay [9], 109%; in assay [10], 104%; in assay [11], 80.2%; in assay [12], 94.5%. Moreover, the growth in assay [13] is 72%; in assay [14], 87.1%; in assay [15] it was 104%; in assay [16] it was 55%; in assay [17], 92.8%; in assay [18], 95.5%. Moreover, in [19], the growth was 105%.

The values above are taken from PubChem BioAssay (NCI).
